In the supplement of paper PMC8728848:
Only a selection was taken, and the strongest signals are over-represented in it overall.

Tests used:
Assay in all cases: glycan array binding signal (z-score within array); higher = stronger binding
Conditions in all cases: glycan notation: IUPAC condensed, linker removed
GalNAc(b1-4)Gal(b1-4)Glc = biological target: GalNAc(b1-4)Gal(b1-4)Glc
Outline: (§1)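 Columns mapping to the same glycan were averaged after glycan names were converted to IUPAC-condensed notation. The data come from 3228 arrays in the Consortium for Functional Glycomics database, limited to those with an available protein sequence. Binding is reported as a within-array Z-score averaged across arrays of one protein sequence and across linkers.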

GalNAc(b1-4)GlcNAc = biological target: GalNAc(b1-4)GlcNAc
Outline: as §1

[1] = biological target: Glc(a1-6)Glc(a1-6)Glc(a1-6)Glc
Outline: as §1

[2] = biological target: GlcNAc(b1-2)Gal(b1-3)GalNAc
Outline: as §1

[3] = biological target: GlcNAc(b1-3)Gal(b1-4)GlcNAc(b1-3)Gal(b1-4)GlcNAc(b1-3)Gal(b1-4)GlcNAc(b1-2)Man(a1-3)[GlcNAc(b1-3)Gal(b1-4)GlcNAc(b1-3)Gal(b1-4)GlcNAc(b1-3)Gal(b1-4)GlcNAc(b1-2)Man(a1-6)]Man(b1-4)GlcNAc(b1-4)[Fuc(a1-6)]GlcNAc
Outline: as §1

[4] = biological target: GlcNAc(b1-3)Gal(b1-4)GlcNAc(b1-3)Gal(b1-4)GlcNAc(b1-3)Gal(b1-4)GlcNAc(b1-2)[GlcNAc(b1-3)Gal(b1-4)GlcNAc(b1-3)Gal(b1-4)GlcNAc(b1-3)Gal(b1-4)GlcNAc(b1-6)]Man(a1-6)[GlcNAc(b1-3)Gal(b1-4)GlcNAc(b1-3)Gal(b1-4)GlcNAc(b1-3)Gal(b1-4)GlcNAc(b1-2)Man(a1-3)]Man(b1-4)GlcNAc(b1-4)[Fuc(a1-6)]GlcNAc
Outline: as §1

[5] = biological target: GlcNAc(b1-3)Gal(b1-4)GlcNAc(b1-3)Gal(b1-4)GlcNAc(b1-3)Gal(b1-4)GlcNAc(b1-3)Gal(b1-4)GlcNAc(b1-2)[GlcNAc(b1-3)Gal(b1-4)GlcNAc(b1-3)Gal(b1-4)GlcNAc(b1-3)Gal(b1-4)GlcNAc(b1-3)Gal(b1-4)GlcNAc(b1-6)]Man(a1-6)[GlcNAc(b1-3)Gal(b1-4)GlcNAc(b1-3)Gal(b1-4)GlcNAc(b1-3)Gal(b1-4)GlcNAc(b1-3)Gal(b1-4)GlcNAc(b1-2)Man(a1-3)]Man(b1-4)GlcNAc(b1-4)[Fuc(a1-6)]GlcNAc
Outline: as §1

GlcNAc(b1-3)GalNAc = biological target: GlcNAc(b1-3)GalNAc
Outline: as §1

GlcNAc(b1-3)Man = biological target: GlcNAc(b1-3)Man
Outline: as §1

[6] = biological target: GlcNAc(b1-3)[GlcNAc(b1-6)]GalNAc
Outline: as §1

[7] = biological target: GlcNAc(b1-4)GlcNAc(b1-4)GlcNAc(b1-4)GlcNAc(b1-4)GlcNAc(b1-4)GlcNAc
Outline: as §1

Kdn(a2-3)Gal(b1-3)GlcNAc = biological target: Kdn(a2-3)Gal(b1-3)GlcNAc
Outline: as §1

Man(a1-2)Man(a1-3)Man = biological target: Man(a1-2)Man(a1-3)Man
Outline: as §1

[8] = biological target: Neu5Ac(a2-3)Gal(b1-4)GlcNAc(b1-2)Man(a1-3)[Neu5Ac(a2-3)Gal(b1-4)GlcNAc(b1-2)Man(a1-6)]Man(b1-4)GlcNAc(b1-4)GlcNAc
Outline: as §1

[9] = biological target: Neu5Ac(a2-3)Gal(b1-4)GlcNAc(b1-3)Gal(b1-3)GlcNAc
Outline: as §1

[10] = biological target: Neu5Ac(a2-3)Gal(b1-4)GlcNAc(b1-3)Gal(b1-4)GlcNAc
Outline: as §1

[11] = biological target: Neu5Ac(a2-3)Gal(b1-4)GlcNAc(b1-3)GalNAc
Outline: as §1

[12] = biological target: Neu5Ac(a2-3)Gal(b1-4)[Fuc(a1-3)]GlcNAc(b1-6)[Gal(b1-3)]GalNAc
Outline: as §1

[13] = biological target: Neu5Ac(a2-3)[GalNAc(b1-4)]Gal(b1-4)GlcNAc(b1-3)GalNAc
Outline: as §1

[14] = biological target: Neu5Ac(a2-6)Gal(b1-3)GlcNAc(b1-3)[Gal(b1-4)GlcNAc(b1-6)]Gal(b1-4)Glc
Outline: as §1

[15] = biological target: Neu5Ac(a2-6)Gal(b1-4)GlcNAc(b1-3)Gal(b1-4)GlcNAc(b1-3)Gal(b1-4)GlcNAc
Outline: as §1

[16] = biological target: Neu5Ac(a2-6)Gal(b1-4)GlcNAc(b1-3)Gal(b1-4)GlcNAc(b1-3)Gal(b1-4)GlcNAc(b1-2)Man(a1-3)[Neu5Ac(a2-6)Gal(b1-4)GlcNAc(b1-3)Gal(b1-4)GlcNAc(b1-3)Gal(b1-4)GlcNAc(b1-2)Man(a1-6)]GalNAc
Outline: as §1

[17] = biological target: Neu5Ac(a2-6)Gal(b1-4)GlcNAc(b1-3)Gal(b1-4)GlcNAc(b1-3)[Neu5Ac(a2-6)Gal(b1-4)GlcNAc(b1-3)Gal(b1-4)GlcNAc(b1-6)]GalNAc
Outline: as §1

[18] = biological target: Neu5Ac(a2-6)Gal(b1-4)GlcNAc(b1-6)[Gal(b1-3)GlcNAc(b1-3)]Gal(b1-4)Glc
Outline: as §1

[19] = biological target: Neu5Ac(a2-6)GalNAc(b1-4)GlcNAc
Outline: as §1

[20] = biological target: Neu5Ac(a2-8)Neu5Ac(a2-3)Gal(b1-4)GlcNAc
Outline: as §1

[21] = biological target: Neu5Ac(a2-8)Neu5Ac(a2-8)Neu5Ac
Outline: as §1

[22] = biological target: Neu5Gc(a2-3)Gal(b1-4)GlcNAc(b1-3)Gal(b1-4)GlcNAc(b1-2)Man(a1-3)[Neu5Gc(a2-3)Gal(b1-4)GlcNAc(b1-3)Gal(b1-4)GlcNAc(b1-2)Man(a1-6)]Man(b1-4)GlcNAc(b1-4)GlcNAc
Outline: as §1

B1: PkBDPgamma (Plasmodium knowlesi) (protein)
chain: SAINQIFLQNNVMDKCNDKRKRGERDWDCPTEKDVCIPDRRYQLCMMEITNLVDTDTHFHSDIIFRKSYSRRRLIYDVGGRGDLLLKKYNNVYSEDLCKDIKWSLQDFGDIIMGTDMEGIGYSLVVQNNLRSIFGTGTSAELDRKKWWNDHKKDIWKAMILSVKEKNRYSAWNCKEDVQIKVEPQIYRWIREWGRDYMSEFREQRRKLNEKCEDKLYYSTMLICTLPPCNNACKSYDEWITGKKKQWDVLSTKFSSVKKAQKIETENIARAYDILKQELNGFNEVTFENEINKRDKLYNYFCVCIVQEARKNTQENVKNVGSGVESKAPSSNPINEAVKSSSGEGKVQEDSAHRSVNEGEGKSSTNEADPGSQPGAAASGGGSGGGTGGGVDLAPQMLRELQETNAALQDVRELLRQQVKEITFLKNTVMECDACGGPLDRNLPPLAPLGPTGGWSHPQFEK
GalNAc(b1-4)Gal(b1-4)Glc
  glycan array binding signal (z-score): -0.243
GalNAc(b1-4)GlcNAc
  glycan array binding signal (z-score): -0.002
[1]
  glycan array binding signal (z-score): 0.897
[2]
  glycan array binding signal (z-score): -0.401
[3]
  glycan array binding signal (z-score): 0.128
[4]
  glycan array binding signal (z-score): -0.196
[5]
  glycan array binding signal (z-score): 2.27
GlcNAc(b1-3)GalNAc
  glycan array binding signal (z-score): -0.356
GlcNAc(b1-3)Man
  glycan array binding signal (z-score): -0.084
[6]
  glycan array binding signal (z-score): -0.331
[7]
  glycan array binding signal (z-score): -0.371
Kdn(a2-3)Gal(b1-3)GlcNAc
  glycan array binding signal (z-score): -0.196
Man(a1-2)Man(a1-3)Man
  glycan array binding signal (z-score): -0.276
[8]
  glycan array binding signal (z-score): 0.46
[9]
  glycan array binding signal (z-score): -0.241
[10]
  glycan array binding signal (z-score): 0.522
[11]
  glycan array binding signal (z-score): -0.073
[12]
  glycan array binding signal (z-score): 0.362
[13]
  glycan array binding signal (z-score): -0.323
[14]
  glycan array binding signal (z-score): -0.324
[15]
  glycan array binding signal (z-score): 0.015
[16]
  glycan array binding signal (z-score): 0.405
[17]
  glycan array binding signal (z-score): 0.922
[18]
  glycan array binding signal (z-score): 1.24
[19]
  glycan array binding signal (z-score): -0.045
[20]
  glycan array binding signal (z-score): 0.25
[21]
  glycan array binding signal (z-score): -0.324
[22]
  glycan array binding signal (z-score): 20.7
